Inconclusive results are not listed. Active and inactive are the calls of the source. The calls were made as follows, unless noted: active = hit-call score of the fitted dose curve at least 0.9, where 1 is the maximum; inactive = score below 0.9.

We go through eight compounds from PubChem BioAssay (EPA / NIEHS).

The target in assay [1] is human Retinoid X Receptor beta (RXRb), RXRB (gene 6257) (UniProt P28702). In words: ATG_RXRb_TRANS: Attagene TRANS-FACTORIAL HepG2 Assay for human Retinoid X Receptor beta (RXRb) (AID 2283013; active = hit-call score of the fitted dose curve at least 0.9, where 1 is the maximum). An outline of the steps:
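Chimeric receptor-Gal4 activity was assessed in transiently transfected human HepG2 cells after 24 h exposure. Transcripts from GAL4-UAS reporters were quantified by fluorescent RT-PCR and capillary electrophoresis, with DMSO as negative control and baseline.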

Read-out in assay [2]: E-selectin (Homo sapiens) (UniProt P16581)
Put plainly: BSK_3C_Eselectin: BioMAP Diversity Plus: 3C Assay for Eselectin Biomarker Activity (AID 2283015).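 As to outcome: cell surface E-selectin protein quantified by ELISA 24 h after dosing.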 The following applies: primary human endothelial cells (HUVEC); actives raise or lower the signal. The method, boiled down:
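HUVEC, 3C stimulation; compound exposure 24 h; E-selectin by ELISA; gain- or loss-of-signal fitted bidirectionally vs DMSO baseline.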

Read-out in assay [3]: Interleukin-1 alpha (IL1a), IL1A (gene 3552)
In words: BSK_BE3C_IL1a: BioMAP Diversity Plus: BE3C Assay for Interleukin-1 alpha (IL1a) Biomarker Activity (AID 2283016). The following applies: primary human bronchial epithelial cells; actives raise or lower the signal. An outline of the steps: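 Signal from IL-1a ELISA, taken 24 h after chemical dosing of human bronchial epithelial cells, is compared with DMSO as baseline using bidirectional curve fitting.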

Read-out in assay [4]: Monocyte Chemoattractant Protein-1 (MCP1), CCL2 (gene 6347)
Put plainly: BSK_3C_MCP1: BioMAP Diversity Plus: 3C Assay for Monocyte Chemoattractant Protein-1 (MCP1) Biomarker Activity (AID 2283017). The following applies: primary human endothelial cells (HUVEC); actives raise or lower the signal. An outline of the steps: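 HUVEC, 3C system; 24 h chemical exposure; MCP-1 by ELISA; bidirectional curve fit vs DMSO baseline.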

Read-out in assay [5]: Monocyte Chemoattractant Protein-1 (MCP1), CCL2 (gene 6347)
In words: BSK_4H_MCP1: BioMAP Diversity Plus: 4H Assay for Monocyte Chemoattractant Protein-1 (MCP1) Biomarker Activity (AID 2283018). The following applies: primary human endothelial cells (HUVEC); actives raise or lower the signal. An outline of the steps:
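Endothelial cells from umbilical vein were treated with test chemical, then after 24 h MCP-1 levels were quantified by ELISA; endpoint values came from bidirectional fitting with DMSO as baseline of activity.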

Read-out in assay [6]: Human Leukocyte Antigen - DR isotype (HLADR), HLA-DRA (gene 3122)
Put plainly: BSK_3C_HLADR: BioMAP Diversity Plus: 3C Assay for Human Leukocyte Antigen - DR isotype (HLADR) Biomarker Activity (AID 2283019).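 Also: ELISA of cell-surface HLA-DR on HUVEC 24 h after dosing.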 The following applies: primary human endothelial cells (HUVEC); actives raise or lower the signal. An outline of the steps:
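HUVEC, 3C stimulation, 24 h post-dose; HLA-DR by ELISA; bidirectional curve fit vs DMSO baseline; gain or loss of signal scored.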

Read-out in assay [7]: Interleukin-8 (IL8), CXCL8 (gene 3576)
In words: BSK_3C_IL8: BioMAP Diversity Plus: 3C Assay for Interleukin-8 (IL8) Biomarker Activity (AID 2283020). The following applies: primary human endothelial cells (HUVEC); actives raise or lower the signal. The method, boiled down:
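Endothelial primary cells of human umbilical vein origin are dosed with chemical; after 24 h the IL-8 biomarker is measured by ELISA, and concentration–response is fitted in both directions versus DMSO.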

Read-out in assay [8]: Monokine induced gamma interferon (MIG), CXCL9 (gene 4283)
In words: BSK_3C_MIG: BioMAP Diversity Plus: 3C Assay for Monokine induced gamma interferon (MIG) Biomarker Activity (AID 2283021). The following applies: primary human endothelial cells (HUVEC); actives raise or lower the signal. An outline of the steps: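 Endothelial primary cells (human umbilical vein) are dosed with test chemical in the 3C system. MIG levels are measured by ELISA at 24 h and fitted in both directions relative to DMSO.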

Assay [9] is described as follows: BSK_3C_SRB: Viability Assessment in the BioMAP Diversity Plus: 3C Assay (AID 2283023).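 Also: fitted both ways against DMSO so a hit may be signal rise or drop.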 The following applies: primary human endothelial cells (HUVEC). The method, boiled down: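 HUVEC, 24 h post-dose; 10% TCA fix, 0.1% SRB stain, A560 nm. Bidirectional curve fit vs DMSO negative control.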
Read-out in assay [10]: Matrix Metallopeptidase 1 (MMP1), MMP1 (gene 4312)
Put plainly: BSK_BE3C_MMP1: BioMAP Diversity Plus: BE3C Assay for Matrix Metallopeptidase 1 (MMP1) Biomarker Activity (AID 2283024). The following applies: primary human bronchial epithelial cells; actives raise or lower the signal. The method, boiled down:
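MMP1 signal, measured by ELISA after a 24 h chemical exposure of human primary bronchial epithelial cells, is analysed with bidirectional fitting using DMSO as negative control.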

Assay [11] is described as follows: BSK_3C_Vis: BioMAP Diversity Plus: 3C Assay for Morphology Visualization (AID 2283025).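 Also: fitted both ways so gain or loss versus DMSO counts.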 The following applies: primary human endothelial cells (HUVEC). An outline of the steps: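 Morphology read by light microscopy serves as a background control for the multiplexed 3C assay in human umbilical vein endothelial cells, taken 24 h after dosing, with DMSO as the negative control and bidirectional curve fitting.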

Read-out in assay [12]: Pselectin, SELP (gene 6403)
Put plainly: BSK_4H_Pselectin: BioMAP Diversity Plus: 4H Assay for Pselectin Biomarker Activity (AID 2283026). The following applies: primary human endothelial cells (HUVEC); actives raise or lower the signal. The method, boiled down:
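Endothelial primary cells (human umbilical vein) are dosed, incubated 24 h, and assayed for surface P-selectin by ELISA; responses in either direction are fitted relative to the DMSO negative control.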

The nature of assay [13]: BSK_4H_SRB: Viability Assessment in the BioMAP Diversity Plus: 4H Assay (AID 2283027).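 Also: cells exposed to compound for 24 h before staining.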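 As to AC50: curves fitted both ways versus DMSO so AC50 may be loss or gain.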 The following applies: primary human endothelial cells (HUVEC). An outline of the steps: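 Cytotoxicity read-out in primary human endothelial cells: after 24 h compound exposure, cells were TCA-fixed (10%), stained with 0.1% SRB and absorbance taken at 560 nm. Values fitted in both directions relative to DMSO.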

Assay [14] is described as follows: BSK_BE3C_SRB: Viability Assessment in the BioMAP Diversity Plus: BE3C Assay (AID 2283028).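 As to AC50: fitted both ways so AC50 may mark signal gain or loss versus DMSO.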 The following applies: primary human bronchial epithelial cells. The method, boiled down:
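Primary human bronchial epithelium; chemical dosing, 24 h; 10% TCA fix, 0.1% SRB stain, A560; bidirectional fit vs DMSO baseline.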

Read-out in assay [15]: Thrombomodulin, THBD (gene 7056)
In words: BSK_3C_Thrombomodulin: BioMAP Diversity Plus: 3C Assay for Thrombomodulin Biomarker Activity (AID 2283029). The following applies: primary human endothelial cells (HUVEC); actives raise or lower the signal. The method, boiled down: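 Endothelial cells from umbilical vein are dosed with test chemical and incubated 24 h. Thrombomodulin is then quantified by ELISA, with DMSO serving as negative control and activity baseline.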

Read-out in assay [16]: Urokinase-type plasminogen activator receptor (uPAR), PLAUR (gene 5329)
Put plainly: BSK_4H_uPAR: BioMAP Diversity Plus: 4H Assay for Urokinase-type plasminogen activator receptor (uPAR) Biomarker Activity (AID 2283030). The following applies: primary human endothelial cells (HUVEC); actives raise or lower the signal. An outline of the steps:
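HUVEC, 24 h post-dose; uPAR by ELISA; bidirectional fit vs DMSO baseline.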

Read-out in assay [17]: Vascular endothelial growth factor receptor 2 (Homo sapiens) (UniProt P35968)
In words: BSK_4H_VEGFRII: BioMAP Diversity Plus: 4H Assay for Vascular endothelial growth factor receptor 2 (VEGFR2) Biomarker Activity (AID 2283031). The following applies: primary human endothelial cells (HUVEC); actives raise or lower the signal. The method, boiled down: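 HUVEC (human primary), 4H system; 24 h post-dose; VEGFRII by ELISA; bidirectional curve fit vs DMSO baseline; gain or loss of signal scored.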

Assay [18] addresses human Vitamin D Receptor (VDR), VDR (gene 7421) (UniProt P11473). Put plainly: ATG_VDR_TRANS: Attagene TRANS-FACTORIAL HepG2 Assay for human Vitamin D Receptor (VDR) (AID 2283022; active = hit-call score of the fitted dose curve at least 0.9, where 1 is the maximum). An outline of the steps: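 RT-PCR/capillary electrophoresis read-out of reporter mRNA induction in transiently transfected HepG2; 24 h dosing; chimeric NR-Gal4 (TRANS format); gain-of-signal fit against DMSO baseline.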

Assay [19] concerns the target human Thyroid Receptor alpha (THRa1), THRA (gene 7067) (UniProt P10827). Put plainly: ATG_THRa1_TRANS: Attagene TRANS-FACTORIAL HepG2 Assay for human Thyroid Receptor alpha (THRa1) (AID 2283014; active = hit-call score of the fitted dose curve at least 0.9, where 1 is the maximum). The method, boiled down: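 Transient HepG2 transfection, NR-Gal4 chimera driving GAL4-UAS reporters; 24 h compound exposure; total RNA, oligo(dT) RT, PCR, fluorescent primer extension, capillary electrophoresis. Upward direction vs DMSO control.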

human Retinoid X Receptor beta (RXRb), RXRB (gene 6257), sequence (P28702 whole entry, looked up, the tested form may be a part): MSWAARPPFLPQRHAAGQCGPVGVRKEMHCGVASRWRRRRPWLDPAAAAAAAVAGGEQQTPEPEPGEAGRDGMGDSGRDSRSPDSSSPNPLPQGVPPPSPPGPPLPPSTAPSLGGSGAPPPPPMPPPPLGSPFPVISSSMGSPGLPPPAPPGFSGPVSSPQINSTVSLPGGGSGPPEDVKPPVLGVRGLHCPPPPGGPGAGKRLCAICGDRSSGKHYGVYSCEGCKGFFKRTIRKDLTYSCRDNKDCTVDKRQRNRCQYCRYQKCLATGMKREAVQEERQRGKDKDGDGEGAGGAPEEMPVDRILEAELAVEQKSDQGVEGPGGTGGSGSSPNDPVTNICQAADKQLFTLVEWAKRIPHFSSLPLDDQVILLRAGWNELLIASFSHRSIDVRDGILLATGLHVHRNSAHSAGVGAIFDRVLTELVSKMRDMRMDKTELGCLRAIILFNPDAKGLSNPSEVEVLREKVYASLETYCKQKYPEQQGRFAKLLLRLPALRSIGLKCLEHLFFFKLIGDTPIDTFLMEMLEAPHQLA
E-selectin (Homo sapiens), sequence (P16581 whole entry, looked up): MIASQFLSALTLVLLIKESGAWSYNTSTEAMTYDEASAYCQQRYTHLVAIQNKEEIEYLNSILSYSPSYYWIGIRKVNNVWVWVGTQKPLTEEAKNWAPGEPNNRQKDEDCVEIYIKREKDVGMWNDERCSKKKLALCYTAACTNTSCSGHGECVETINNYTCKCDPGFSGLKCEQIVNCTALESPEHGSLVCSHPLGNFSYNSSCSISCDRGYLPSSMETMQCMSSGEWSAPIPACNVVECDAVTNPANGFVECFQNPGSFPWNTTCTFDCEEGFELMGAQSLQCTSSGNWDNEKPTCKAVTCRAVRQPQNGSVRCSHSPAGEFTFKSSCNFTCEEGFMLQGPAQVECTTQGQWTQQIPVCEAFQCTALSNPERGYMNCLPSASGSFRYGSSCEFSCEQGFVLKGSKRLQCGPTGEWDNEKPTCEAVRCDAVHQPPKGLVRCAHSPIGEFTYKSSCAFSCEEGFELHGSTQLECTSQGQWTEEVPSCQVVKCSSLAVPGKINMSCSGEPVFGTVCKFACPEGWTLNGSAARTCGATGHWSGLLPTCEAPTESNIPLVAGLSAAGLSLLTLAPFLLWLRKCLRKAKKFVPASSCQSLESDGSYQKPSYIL
human Vitamin D Receptor (VDR), VDR (gene 7421), sequence (P11473 whole entry, looked up, the tested form may be a part): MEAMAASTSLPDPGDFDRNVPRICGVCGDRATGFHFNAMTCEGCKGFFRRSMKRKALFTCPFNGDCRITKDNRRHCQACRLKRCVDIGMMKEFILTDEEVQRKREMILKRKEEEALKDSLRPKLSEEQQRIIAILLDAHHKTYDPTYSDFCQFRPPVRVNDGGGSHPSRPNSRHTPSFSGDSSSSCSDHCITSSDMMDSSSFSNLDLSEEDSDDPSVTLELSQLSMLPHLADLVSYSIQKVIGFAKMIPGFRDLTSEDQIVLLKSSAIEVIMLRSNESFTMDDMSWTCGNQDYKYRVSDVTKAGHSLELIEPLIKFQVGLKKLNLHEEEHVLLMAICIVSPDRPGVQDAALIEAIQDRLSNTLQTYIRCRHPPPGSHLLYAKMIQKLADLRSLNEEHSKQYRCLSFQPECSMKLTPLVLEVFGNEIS
human Thyroid Receptor alpha (THRa1), THRA (gene 7067), sequence (P10827 whole entry, looked up, the tested form may be a part): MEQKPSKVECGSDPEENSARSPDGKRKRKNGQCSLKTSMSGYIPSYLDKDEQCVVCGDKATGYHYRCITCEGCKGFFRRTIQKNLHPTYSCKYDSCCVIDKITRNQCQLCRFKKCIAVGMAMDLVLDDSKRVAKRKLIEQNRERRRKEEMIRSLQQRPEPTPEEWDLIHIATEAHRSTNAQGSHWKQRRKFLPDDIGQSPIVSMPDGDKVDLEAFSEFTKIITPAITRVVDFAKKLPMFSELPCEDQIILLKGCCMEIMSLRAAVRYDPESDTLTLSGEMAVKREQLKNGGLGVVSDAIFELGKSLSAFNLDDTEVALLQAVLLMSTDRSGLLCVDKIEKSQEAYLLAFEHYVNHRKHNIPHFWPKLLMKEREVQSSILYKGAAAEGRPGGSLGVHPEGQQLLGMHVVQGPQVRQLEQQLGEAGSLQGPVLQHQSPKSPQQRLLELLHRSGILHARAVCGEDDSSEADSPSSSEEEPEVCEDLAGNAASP

Consider `C/C=C/c1ccc(OC)cc1`, for which the result in assay [1], in assay [2], in [3], in assay [4], in assay [5] and in assay [6] was inactive. The result in assay [7], in assay [8], in assay [9], in assay [10], in [11] and in [12] was inactive. The outcome in assay [13], in assay [14], in [15], in assay [16] and in assay [17] was inactive.
As to `CC1(C)C(=O)NC(=O)N1CO`, the result in assay [1], in assay [2], in assay [3], in [4], in [5] and in assay [7] was inactive. Moreover, the outcome in [8], in assay [18], in assay [9], in [10], in assay [11] and in assay [12] was inactive. For the same compound, the result in assay [13], in assay [14], in assay [15], in assay [16] and in assay [17] was inactive.
For the compound `CCCC(=O)O`, the outcome in assay [2], in [3], in assay [4], in assay [5], in assay [7] and in assay [8] was inactive. For the same compound, the compound was called inactive in assay [18], in [9], in assay [10], in [11], in [12] and in assay [13]. Moreover, the outcome in [14], in assay [15], in [16] and in assay [17] was inactive.
Take `Cc1cc(Cc2ccc(N)c(C)c2)ccc1N`: the outcome in assay [1], in assay [2], in assay [3], in assay [4], in assay [5] and in [6] was inactive. Besides, the outcome in assay [7], in assay [8], in assay [9], in [10], in assay [11] and in assay [12] was inactive. Further, the result in assay [13], in assay [14], in assay [15], in [16] and in [17] was inactive.
For the compound `CC(=O)S[C@H](C(=O)N[C@H]1Cc2ccccc2[C@H]2CCC[C@@H](C(=O)O)N2C1=O)C(C)C`, the result in [2], in assay [3], in [4], in [5], in [7] and in [8] was inactive. In addition, the outcome in assay [9], in [10], in assay [11], in [12], in assay [13] and in assay [14] was inactive. In addition, the result in [15], in assay [16] and in assay [17] was inactive.
What is called AC50 is the concentration at which the activity in the assay is half-maximal. `Cc1ccc(-c2cc(C(F)(F)F)nn2-c2ccc(S(N)(=O)=O)cc2)cc1`: the AC50 in [2] was 30 µM (active); in assay [3], 33.3 µM (active); in assay [4], 37.8 µM (active); in assay [5] it was 27.8 µM (active); in assay [7], 32.7 µM (active); in assay [9] it was 23.1 µM (active). In addition, the AC50 is 31.7 µM (active) in assay [10]; 37.5 µM (active) in assay [11]; 25.8 µM (active) in assay [12]; 28 µM (active) in assay [13]; 35.7 µM (active) in assay [14]; 28.4 µM (active) in [15]. Besides, the AC50 in assay [16] is 20 µM (active). Further, in assay [17], the result was inactive.
`c1ccc2occc2c1`: the outcome in assay [19], in [2], in assay [3], in assay [4], in assay [5] and in [6] was inactive. Moreover, the outcome in [7], in [8], in assay [9], in [10], in [11] and in assay [12] was inactive. Also, the result in assay [13], in [14], in assay [15], in assay [16] and in assay [17] was inactive.
For `O=C(O)CC(O)(CC(=O)O)C(=O)O`, the result in assay [2], in [3], in assay [4], in assay [5], in assay [6] and in assay [7] was inactive. Moreover, the result in assay [8], in [9], in assay [10], in [11], in assay [12] and in assay [13] was inactive. Moreover, the result in assay [14], in assay [15], in assay [16] and in assay [17] was inactive.
